Screening results as filed in PubChem.
Rows were chosen to be rich in hits. Some 1.6% of all compounds tested hit in one or more screens of this group.
KCNQ2 pot – potentiators of rat KCNQ2 potassium channel; O88943; CHO-K1 KCNQ2, FluxOR thallium flux fluorescence; hits give high values; B-score at 10 µM; 310,000 tested, 0.54% active;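 active = fluorescence ratio B-score at least 3 SD of library B-scores, with initial fluorescence B-score within 3 of them, cut at about 5.3 in these data; same plate scores as AID 2156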;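 also: B-score of peak minus minimum over baseline fluorescence ratio after K+ and Tl+ stimulus; positive B-score means potentiation of KCNQ2 with more thallium influx and brighter signal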
Target sequence (O88943 whole entry, looked up): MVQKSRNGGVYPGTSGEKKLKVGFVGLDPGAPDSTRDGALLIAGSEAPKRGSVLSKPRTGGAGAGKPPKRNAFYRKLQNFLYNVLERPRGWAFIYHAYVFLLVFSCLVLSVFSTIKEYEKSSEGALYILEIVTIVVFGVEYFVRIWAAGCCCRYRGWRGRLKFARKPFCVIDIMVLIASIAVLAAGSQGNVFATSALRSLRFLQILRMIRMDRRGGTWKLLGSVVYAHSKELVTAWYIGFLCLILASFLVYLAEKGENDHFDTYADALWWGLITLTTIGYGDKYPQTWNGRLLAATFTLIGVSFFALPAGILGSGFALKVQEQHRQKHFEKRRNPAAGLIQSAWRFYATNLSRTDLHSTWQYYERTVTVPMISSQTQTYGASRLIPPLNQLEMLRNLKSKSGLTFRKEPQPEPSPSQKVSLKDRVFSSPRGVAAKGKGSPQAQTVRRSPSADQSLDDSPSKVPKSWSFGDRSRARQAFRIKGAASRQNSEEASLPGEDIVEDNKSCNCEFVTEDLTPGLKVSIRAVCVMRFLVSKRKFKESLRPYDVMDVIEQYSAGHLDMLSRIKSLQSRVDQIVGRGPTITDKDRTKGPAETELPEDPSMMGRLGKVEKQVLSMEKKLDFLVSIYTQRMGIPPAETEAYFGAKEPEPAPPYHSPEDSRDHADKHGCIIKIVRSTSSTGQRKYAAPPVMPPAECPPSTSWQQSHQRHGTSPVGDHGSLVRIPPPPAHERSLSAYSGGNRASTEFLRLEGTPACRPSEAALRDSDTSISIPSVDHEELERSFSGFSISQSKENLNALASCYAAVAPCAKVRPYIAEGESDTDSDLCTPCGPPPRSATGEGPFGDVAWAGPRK
KCNQ2 block – inhibitors of rat KCNQ2 potassium channel; O88943; CHO-K1 KCNQ2, FluxOR thallium flux, 20 min; hits give low values; B-score at 10 µM; 310,000 tested, 1.1% active; AID 2156;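 active = fluorescence ratio B-score at most minus 3 library SDs, with starting brightness B-score within 2 library SDs, cut at about -5.5 in these data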
Active calls of the source: *; i = inactive; · = no result shown.

SMILES	KCNQ2 pot	KCNQ2 block
N/C(=N\OC(=O)CCC1CCCC1)c1cccc([N+](=O)[O-])c1	5.8*	i
CC(C)Cc1ccc(C(C)NC(=O)Cc2ccc(S(=O)(=O)N3CCOCC3)s2)cc1 (stereo not given)	0.18	i
CC(OC(=O)c1ccco1)C(=O)NCc1ccc2c(c1)OCO2 (stereo not given)	0.07	i
COc1ccc2c(=O)c3c(=O)n(-c4ccccc4)c(-c4ccc(C)cc4)nc3oc2c1	0.38	i
CC(C)(C)c1ccc(Cn2c(=N)n(CC(O)c3ccco3)c3ccccc32)cc1 (stereo not given)	·	i
COc1ccc2c(c1)[nH]c1c(N3CCN(Cc4ccc5c(c4)OCO5)CC3)ncnc12	-8.1	-8.1*
O=C(OCN1C(=O)C(=O)c2ccccc21)c1ccc(Cl)cc1	·	i
Cc1nc(SC(C(=O)c2ccccc2)c2ccccc2)nc2ccccc12 (stereo not given)	·	i
CCCCNC(=S)Nc1ccc(Oc2ccccc2)cc1	·	i
CCOC(=O)c1c(-c2ccccc2)oc2ccc(OCC(O)CNCCN(C)C)cc12 (stereo not given)	-6.7	-6.7*
O=C(Nc1cn(-c2ccccc2)nc1-c1ccc(Cl)cc1)c1ccccc1	·	i
COc1ccc(NC(=O)C2C3C=CC4(O3)C2C(=O)N(CCN2CCCCC2C)C4C(=O)NC2CCCCC2)cc1 (stereo not given)	·	i
O=C(NCc1cccnc1)/C(=C/c1ccc(-c2ccc(Cl)cc2)o1)S(=O)(=O)c1ccccc1	-6.2	-6.2*
COc1ccc(NC(=O)NNC(=O)CCc2ccc(O)c(O)c2)cc1OC	0.79	i
Cc1ccc(-n2c(C)cc(C(=S)N3CCOCC3)c2C)cc1C	-7.4	-7.4*
Cc1cc(C)c(NC(=O)CN(c2ccccc2)S(=O)(=O)N(C)C)c(C)c1	-5.6	-5.6*
CCSc1nc(=S)cc(C)[nH]1	13*	i
CN1/C(=C\C=C(/C#N)C(=O)Nc2ccc(Cl)cc2)C(C)(C)c2ccccc21	·	i
COc1cccc(C(=O)NC(C)c2ccc(-c3ccccc3)cc2)c1OC (stereo not given)	-6	-6*
Cc1c(C)c2c(OCC(=O)NCc3ccccn3)cc3c(c2oc1=O)CCC(C)(C)O3	0.15	i
Cc1nn(Cc2ccc(C(=O)N3c4ccc(F)cc4CCC3C)o2)c(C)c1Br (stereo not given)	-7.6	-7.6*
O=C(NCc1cccnc1)c1cc2nc(-c3ccc4c(c3)OCO4)cc(C(F)(F)F)n2n1	0.51	i
CN1c2ccccc2C(C)(C)C12C=Cc1cc(O)ccc1O2 (stereo not given)	-7.1	-7.1*
COc1nnc(-c2ccc(N3CCCCC3)c(NC(=O)C3CCCCC3)c2)c2ccccc12	-6.2	-6.2*
O=C(Nc1ccc(O)c2c(=O)cc(-c3ccccc3Cl)oc12)c1ccc(F)cc1	1.5	i
SMILES	KCNQ2 pot	KCNQ2 block
COCCSc1nnc(NC(=O)C2CC(=O)N(C3CCCC3)C2)s1 (stereo not given)	·	i
O=C(NC(Nc1nc2ccc([N+](=O)[O-])cc2s1)(C(F)(F)F)C(F)(F)F)c1cccnc1	1.3	i
CC(NC(=O)c1cc([N+](=O)[O-])cc([N+](=O)[O-])c1)C1CC2CCC1C2 (stereo not given)	0.13	i
CC(C)CCN1CC(=O)N2Cc3[nH]c4ccccc4c3C[C@H]2C1=O	-7.2	-7.2*
Cc1ccc(CN2CC(C(=O)NCCCSc3ccccc3)CC2=O)cc1 (stereo not given)	·	i
Cc1cc(Br)c(NC(=O)CCl)c(Br)c1	6*	i
COc1ccc(-c2nc(CN(C)C(C)c3ccon3)c(C)o2)c(C)c1C (stereo not given)	·	i
Cc1ccc(S(=O)(=O)N(c2ccc(Br)cc2)C2C=CS(=O)(=O)C2)cc1 (stereo not given)	0.34	i
Cc1ccc2nc(-c3cccnc3)cc(C(=O)Nc3ccc(F)cc3C)c2c1	·	i
COc1ccccc1OCC(=O)NCCSCc1cccc(Cl)c1	-6.4	-6.4*
CCCn1c(=N)n(CC(O)COc2ccc(C)cc2)c2ccccc21 (stereo not given)	1.5	i
CCCCc1nnc(NC(=O)COc2ccc3c(C)cc(=O)oc3c2)s1	0.43	i
COc1cccc(/C=N/NC(=O)c2nc(-c3ccccc3)cc(-c3ccccc3)n2)c1	-6.9	-6.9*
CCOc1cc(C(=O)CSc2nnc(CNc3ccc(Cl)cc3)o2)ccc1NC(=O)CC	6.2*	i
Cc1ccc2cc(CN(c3cccc(C)c3C)S(=O)(=O)c3ccccc3)c(=O)[nH]c2c1	0.45	i
O=c1cc(N2CCCCC2)c(-c2ccccc2)nn1Cc1ccc(Cl)cc1Cl	-7.7	-7.7*
O=C(N/C=C\c1ccccc1)NCc1ccc(Cl)cc1Cl	·	i
Cc1ccc(S(=O)(=O)N2CCC(C(=O)OCC(=O)N(Cc3ccccc3)C(C)(C)C)CC2)cc1C	-6.5	-6.5*
Nc1nonc1-n1nnc(C(=O)N/N=C/c2cc(Cl)ccc2O)c1CN1CCCCCC1	·	i
Cc1cc(C(=O)CSc2ccc(F)cc2)cc(C)c1O	0.04	i
O=C(O)CCCCCN=Cc1c(O)c2ccccc2oc1=O	·	i
COc1ccc(NC(=O)c2c[nH]n3c(=O)cc(C4CCN(C(=O)OC(C)(C)C)CC4)nc23)cc1Cl	6.3*	i
CC(NCC(=O)Nc1cc(S(=O)(=O)N2CCCCCC2)ccc1Cl)c1ccccc1 (stereo not given)	·	i
COc1ccc(C(=O)c2c(C)c3ccccc3n2CC(O)CNC(C)C)cc1 (stereo not given)	0.75	i
COCCCN(C(=O)c1ccccc1F)c1nc(-c2ccc(OC)cc2)cs1	·	i
SMILES	KCNQ2 pot	KCNQ2 block
CCCCSc1nc(C)cc(SCC(=O)N/N=C/c2cccc(OC)c2O)n1	6.3*	i
S=C(NCc1ccccc1)N1CCN(Cc2ccc3c(c2)OCO3)CC1	·	i
COC(=O)C1CCN(c2ccc(C(N)=O)cc2[N+](=O)[O-])CC1	·	i
CC(C)C(=O)N1CCN(c2ccccc2NC(=O)c2cccc3ccccc23)CC1	-7.3	-7.3*
Cc1cc(C)nc(N/N=C/c2ccccc2Cl)n1	0.47	i
COc1cccc(OCc2cc(C3Nc4ccccc4C(=O)N3Cc3ccco3)ccc2OC)c1 (stereo not given)	-5.9	-5.9*
O=C(COc1ccc([N+](=O)[O-])cc1)N(C1CCCCC1)C1CCS(=O)(=O)C1 (stereo not given)	·	i
CC(C)c1ccccc1NCC(=O)N1CCN(Cc2ccccc2)CC1	·	i
Cc1cc(C)n(CCNC(=O)C2CCC(=O)N(Cc3ccc(Cl)cc3)C2)n1 (stereo not given)	·	i
O=C(NNC(=S)NCc1ccccc1)c1ccc(Br)o1	·	i
c1ccc(Oc2cccc(OCCCCSc3ncccn3)c2)cc1	-6.2	-6.2*
O=C(CSc1nc(=O)n(CCN2CCOCC2)c2c1CCCC2)Nc1cccc([N+](=O)[O-])c1	·	i
Oc1ccc(Br)cc1-c1cc(-c2ccco2)[nH]n1	·	i
O=C(CN(C(=O)CSc1nc2ccccc2o1)c1cccc(F)c1)NC1CCCCC1	·	i
Cc1cc(CN2CCCC(C(=O)Nc3cccc(-n4cccn4)c3)C2)cc(C)c1O (stereo not given)	·	i
CCc1ccc(NC(=O)Cc2ccc(NC3=NC4CS(=O)(=O)CC4S3)cc2)cc1 (stereo not given)	·	i
